# In all, about 2,100 compounds went through this assay and about 260 (12%) were called active. Roughly 58% stayed inconclusive and do not appear here. This is one part of the list. A number with no mark means an inactive call. Calls come from the whole dose curve; as a rule, active = well fitted cell-killing curve with a large enough effect; inconclusive = small, poorly fitted or top-dose-only effect, or effect the other way; inactive = flat fitted curve, though single readings scatter.
# Assay: Viability Counterscreen for Confirmatory qHTS for Inhibitors of ATXN expression; note: nearly all actives have a fitted effect of over 50% in size
# Conditions: HEK-293 ATXN2-luc cells viability, CellTiter-Fluor, 24 h; activity change, negative = cytotoxicity: at the top concentration
# Method in brief: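 Luminescence read-out (SteadyGlo, 5 min) followed a 30 min Gly-Phe-AFC (25 uM final) viability fluorescence read. ATXN2-luciferase reporter cells were exposed 24 h to a dilution series. Medium-only wells served as the 100% inhibition reference.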
# Potency is the fitted concentration of half-maximal effect.
Structure (SMILES),"activity change, negative = cytotoxicity",Potency
CCc1ccc(OCC(=O)N/N=C(\C)c2ccc(O)cc2O)cc1,-4.52%,–
Nn1cnnc1N/N=C/c1cc(Br)cc(Br)c1O,-4.48%,–
OC(CNCCc1ccccc1)COc1ccc(OCC(O)CNCCc2ccccc2)cc1 (centres undefined),–,22.4 µM (active)
CC[n+]1c(/C=C/c2c[nH]c3ccccc23)ccc2cc(C)ccc21,–,15.8 µM (active)
Cc1nn2c(NCc3ccccn3)c3c(nc2c1-c1ccccc1)CCC3,–,11.2 µM (active)
O=C(CSc1nnc(-c2ccc(Br)cc2)o1)Nc1cccc(C(=O)O)c1,-4.75% [at 57.5 µM],–
Cc1ccc(/C=C2/CNC/C(=C/c3ccc(C)cc3)C2=O)cc1,–,11.2 µM (active)
COc1ccccc1N1CCN(Cc2ccc(O)c3ncccc23)CC1,–,2.82 µM (active)
O=C(NN=C1CCCC1)c1cc(-c2ccc(F)cc2)nc2ccccc12,-13.9% [at 57.5 µM],–
COc1ccccc1-c1cc2nc(-c3ccccc3)cc(N3CCN(C(=O)c4ccoc4)CC3)n2n1,–,15.8 µM (active)
CCN(CC)S(=O)(=O)c1ccc(NC(=O)Nc2cccc(C(F)(F)F)c2)cc1,-22.7%,–
CCOC(=O)N1CCN(S(=O)(=O)c2ccc(C(=O)NNc3nc4c(C)cc(C)cc4s3)cc2)CC1,-28.2%,–
O=C(O)CSc1cc(NS(=O)(=O)c2ccc(Cl)cc2)c2ccccc2c1O,–,35.5 µM (active)
CCc1ccc(-c2nc(CS(=O)CC(=O)NCc3ccco3)c(C)o2)cc1 (centres undefined),-6.43%,–
Nc1c(C(=O)NCc2ccccc2)c2nc3ccccc3nc2n1-c1ccc2c(c1)OCO2,-23.9%,–
Cc1ccc(Cc2cnc(NC(=O)/C(C#N)=C/c3ccc(-c4cccc([N+](=O)[O-])c4)o3)s2)cc1,–,22.4 µM (active)
CC(NC(=O)Nc1cccc([N+](=O)[O-])c1)(C(F)(F)F)C(F)(F)F,-28.5% [at 57.5 µM],–
CN(Cc1ccccc1)C(=O)c1ccc(Nc2nc(C(N)Cc3ccccc3)cs2)nc1 (centres undefined),–,14.1 µM (active)
NNc1ncnc2sc3c(c12)CCC3,-29.5% [at 57.5 µM],–
CCn1c(COc2ccccc2C)nnc1SCC(=O)N1CCN(c2ccccc2)CC1,-30% [at 57.5 µM],–
O=C(CCc1ccccc1)NNC(=O)c1cc(Cl)ccc1O,-11.5%,–
CCCC(=O)Nc1c(C(=O)OCC)[nH]c2ccccc12,-3.04%,–

Structure (SMILES),"activity change, negative = cytotoxicity",Potency
Cc1ccc(NC(=O)CNC(=O)c2cccc(Cl)c2)nc1,-22.1% [at 57.5 µM],–
CC(=O)c1sc(C(C)(C)C)cc1NC(=O)/C=C/C(=O)O,-20% [at 57.5 µM],–
O=C(Nc1ccc(Cl)c(Cl)c1)Nc1nnc(CSc2ccccc2)s1,–,2.51 µM (active)
CCc1nc2c(OCCOc3ccc(F)cc3)cccn2c1N(C)C(=O)c1ccco1,-9.27% [at 57.5 µM],–
O=C(/C=C/NNC(=O)c1ccccc1)c1ccc([N+](=O)[O-])cc1,–,12.6 µM (active)
CCN(CCCn1c(=S)[nH]c2ccc(N3CCOCC3)cc2c1=O)c1ccccc1,-2.36%,–
Cc1nn(-c2ccccc2)c2nc(-c3cccs3)cc(C(=O)NN)c12,-21.5% [at 57.5 µM],–
NC(N)=N/N=C/c1ccc(Cl)c(Cl)c1,–,28.2 µM (active)
O=C(N/N=C/c1cc(Br)cc(Br)c1O)c1cccc(N2CCCC2=O)c1,14.3%,–
O=C(Nc1ccc(Cl)c(Cl)c1)c1cccc(S(=O)(=O)NCc2cccnc2)c1,–,3.16 µM (active)
O=C(NCC(=O)N1CC(O)CC1C(=O)N1CCCC1C(=O)OCc1ccccc1)OCc1ccccc1 (centres undefined),-12%,–
Cc1ccc(N=Nc2ccc(O)c3ncccc23)cc1,–,10 µM (active)
Cc1ccnc(NC(=O)CCCc2c[nH]c3ccccc23)c1,-2.93%,–
CC(=O)Nc1ccc(NC2=Nc3ccccc3N3C2=Nc2c(c(C)nn2-c2ccccc2)C3c2ccccc2)cc1 (centres undefined),21.2%,–
CCn1c2ccccc2c2cc(NC(=O)COC(=O)c3cccc(S(=O)(=O)NC)c3)ccc21,-19.4% [at 57.5 µM],–
CCN(CC)CCNc1ccnc2cc(Cl)ccc12,-14%,–
O=C(NN=Cc1ccc(O)cc1O)c1ccccc1NS(=O)(=O)c1cccs1,-21.2%,–
N#Cc1nc(COc2ccc(-c3ccccc3)cc2)oc1NCc1cccnc1,-11.9%,–
O=S(=O)(Nc1cccc2cccnc12)c1ccccc1,–,1.78 µM (active)
CCn1c(-c2ccc(C)cc2)nn(CC(=O)NCCc2ccccc2)c1=S,-24.9%,–
O=[N+]([O-])c1ccccc1S(=O)(=O)Nc1cccc2cccnc12,–,17.8 µM (active)
CC(C)Nc1nc(NC(C)C)nc(N(C#N)CCOc2ccc(Cl)cc2Cl)n1,-19.4%,–

Structure (SMILES),"activity change, negative = cytotoxicity",Potency
Cn1c(SCc2ccc(C(C)(C)C)cc2)nnc1C1COc2ccccc2O1 (centres undefined),-21.7%,–
CCN(CC)c1nc(-c2ccccn2)nc(-c2ccccc2)c1C#N,–,8.91 µM (active)
COc1ccc(CCCNC(=O)C2Cc3c(-c4cccc(NC(C)=O)c4)ccnc3O2)cc1 (centres undefined),-26.2%,–
COc1ccc(CCNC2=C(Cl)C(=O)N(Cc3ccccc3)C2=O)cc1OC,-4.27%,–
COC(=O)c1ccc(C(=O)Nc2cc(Cl)ccc2Cl)cc1NC(=O)c1ccc(N(C)C)cc1,-1.24%,–
Cc1ccc(CN2CCC(c3nc4ccc(Cl)cc4[nH]3)CC2)cc1,-21.1% [at 57.5 µM],–
Cc1cc(Cl)c(C(=O)Nc2cccc(C(F)(F)F)c2)c(C)n1,-20.8% [at 57.5 µM],–
CCN(CC)c1ccc(C(=O)N/N=C/c2ccccc2OC(F)F)cc1,-18.3%,–
O=C(NCCc1csc(-c2cccnc2)n1)c1cccc(Cl)c1,-18.1% [at 57.5 µM],–
Cc1ccc(-c2c(C#N)c(N)n3c(nc4ccccc43)c2C#N)cc1,-27.3% [at 57.5 µM],–
COc1ccc(Cn2c(O)c(/C=N/NC(=O)c3cccnc3)c3ccccc3c2=O)cc1,15.3% [at 57.5 µM],–
O=c1cc(C(F)(F)F)[nH]c2ccc(C(F)(F)F)cc12,-29.8%,–
Cn1c(CO)cnc1S(=O)(=O)Cc1ccc([N+](=O)[O-])cc1,-12.7% [at 57.5 µM],–
NC(=O)c1cccc(Nc2nc(C(N)Cc3ccc(C(F)(F)F)cc3)cs2)n1 (centres undefined),-3.62%,–
CCN(CC)S(=O)(=O)c1ccc(C)c(NC(=S)N2CCN(c3ccccn3)CC2)c1,-29.4% [at 57.5 µM],–
c1ccc(Cn2c(-c3ccccc3)c[n+]3c2SCCC3)cc1,-19.7% [at 57.5 µM],–
O=C(Nc1nc(-c2ccc(S(=O)(=O)N3CCOCC3)cc2)cs1)c1ccccc1,-26.6%,–
CCN(Cc1ccccc1)S(=O)(=O)c1ccc(C(=O)Nc2nnc(C3CC3)o2)cc1,-14.9%,–
CCOC(=O)c1ccc(N=c2sc(C(=O)OC)cc(=O)n2-c2ccc(C(=O)OCC)cc2)cc1,-19.2%,–
Cc1ccc(OCCNC(=O)c2cncc(Br)c2)cc1C,-20.8% [at 57.5 µM],–

# From PubChem BioAssay AID1745850 (National Center for Advancing Translational Sciences (NCATS), 2022)
